According to PubChem BioAssay (EPA / NIEHS):
Results filed as inconclusive are left out. Calls of active or inactive are those of the source. The calls were made as follows, unless noted: active = hit-call score of the fitted dose curve at least 0.9, where 1 is the maximum; inactive = score below 0.9.

Tests used:
[1] = target: Bile acid receptor (Homo sapiens) (UniProt Q96RI1); test: ATG_FXR_TRANS: Attagene TRANS-FACTORIAL HepG2 Assay for Farnesoid X Receptor (FXR) (AID 2282979; active = hit-call score of the fitted dose curve at least 0.9, where 1 is the maximum;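 also: hits raise reporter mRNA above DMSO so AC50 marks FXR activation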); settings: HepG2 Attagene TRANS FXR-GAL4 reporter transcription
Bile acid receptor (Homo sapiens), sequence (Q96RI1 whole entry, looked up, the tested form may be a part): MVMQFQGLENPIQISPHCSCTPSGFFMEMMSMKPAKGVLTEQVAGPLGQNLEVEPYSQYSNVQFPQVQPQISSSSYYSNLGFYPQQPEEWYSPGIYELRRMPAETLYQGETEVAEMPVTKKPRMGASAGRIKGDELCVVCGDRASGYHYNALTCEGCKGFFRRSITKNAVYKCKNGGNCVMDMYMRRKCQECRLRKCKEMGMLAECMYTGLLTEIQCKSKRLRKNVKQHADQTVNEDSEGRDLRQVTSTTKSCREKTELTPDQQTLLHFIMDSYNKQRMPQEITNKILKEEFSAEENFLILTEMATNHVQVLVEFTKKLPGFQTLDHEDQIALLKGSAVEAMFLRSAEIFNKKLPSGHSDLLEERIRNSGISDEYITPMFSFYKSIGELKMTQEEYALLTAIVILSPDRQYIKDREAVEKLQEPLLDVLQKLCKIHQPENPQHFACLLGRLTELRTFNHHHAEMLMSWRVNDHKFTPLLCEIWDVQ
Outline: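 After 24 h chemical treatment of transfected HepG2 cells, GAL4-UAS reporter transcripts driven by an exogenous FXR-GAL4 fusion were measured by RT-PCR and capillary electrophoresis. Increases over DMSO were fitted.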

[2] = target: Oxysterols receptor LXR-beta (Homo sapiens) (UniProt P55055); test: ATG_LXRb_TRANS: Attagene TRANS-FACTORIAL HepG2 Assay for human Liver X Receptor beta (LXRb) (AID 2282981; active = hit-call score of the fitted dose curve at least 0.9, where 1 is the maximum); settings: HepG2 Attagene TRANS GAL4-LXRb reporter, mRNA
Oxysterols receptor LXR-beta (Homo sapiens), sequence (P55055 whole entry, looked up, the tested form may be a part): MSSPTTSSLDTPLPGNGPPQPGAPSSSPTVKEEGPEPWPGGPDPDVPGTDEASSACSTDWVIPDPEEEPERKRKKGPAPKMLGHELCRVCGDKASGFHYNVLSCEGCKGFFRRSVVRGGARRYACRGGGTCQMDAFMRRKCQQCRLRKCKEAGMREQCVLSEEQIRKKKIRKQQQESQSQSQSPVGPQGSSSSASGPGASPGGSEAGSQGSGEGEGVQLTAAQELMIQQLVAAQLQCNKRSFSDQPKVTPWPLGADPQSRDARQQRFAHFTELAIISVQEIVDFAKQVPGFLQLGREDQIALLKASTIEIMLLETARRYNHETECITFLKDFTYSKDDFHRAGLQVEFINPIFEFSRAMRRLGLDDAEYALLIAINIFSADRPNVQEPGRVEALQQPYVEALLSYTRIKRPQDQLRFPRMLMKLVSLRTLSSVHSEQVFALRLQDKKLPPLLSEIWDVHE
Outline: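 After 24 h chemical treatment of transfected HepG2 cells carrying exogenous NR-Gal4 chimeras, reporter mRNA was quantified by fluorescent RT-PCR and capillary electrophoresis; activity taken as increase over DMSO controls.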

[3] = ATG_M_32_TRANS: Attagene TRANS-FACTORIAL HepG2 Assay for M32 Transcription Factor (Internal Marker) (AID 2282984; active = hit-call score of the fitted dose curve at least 0.9, where 1 is the maximum;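 also: transcript level of a background control reporter unit measured by RT-PCR and capillary electrophoresis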); settings: HepG2 Attagene TRANS M32 internal marker reporter
Outline: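 Internal background reporter in transfected HepG2: after 24 h chemical exposure, RNA reverse-transcribed, reporter cDNA amplified, fluorescently labelled and HpaI-cut, then sized by capillary electrophoresis. Gain of signal fitted against DMSO control.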

[4] = target: Nuclear receptor subfamily 4 group A member 2 (Homo sapiens) (UniProt P43354); test: ATG_NURR1_TRANS: Attagene TRANS-FACTORIAL HepG2 Assay for human Nuclear Receptor Related Protein 1 (NURR1) (AID 2282985; active = hit-call score of the fitted dose curve at least 0.9, where 1 is the maximum); settings: HepG2 Attagene TRANS reporter, mRNA readout
Nuclear receptor subfamily 4 group A member 2 (Homo sapiens), sequence (P43354 whole entry, looked up, the tested form may be a part): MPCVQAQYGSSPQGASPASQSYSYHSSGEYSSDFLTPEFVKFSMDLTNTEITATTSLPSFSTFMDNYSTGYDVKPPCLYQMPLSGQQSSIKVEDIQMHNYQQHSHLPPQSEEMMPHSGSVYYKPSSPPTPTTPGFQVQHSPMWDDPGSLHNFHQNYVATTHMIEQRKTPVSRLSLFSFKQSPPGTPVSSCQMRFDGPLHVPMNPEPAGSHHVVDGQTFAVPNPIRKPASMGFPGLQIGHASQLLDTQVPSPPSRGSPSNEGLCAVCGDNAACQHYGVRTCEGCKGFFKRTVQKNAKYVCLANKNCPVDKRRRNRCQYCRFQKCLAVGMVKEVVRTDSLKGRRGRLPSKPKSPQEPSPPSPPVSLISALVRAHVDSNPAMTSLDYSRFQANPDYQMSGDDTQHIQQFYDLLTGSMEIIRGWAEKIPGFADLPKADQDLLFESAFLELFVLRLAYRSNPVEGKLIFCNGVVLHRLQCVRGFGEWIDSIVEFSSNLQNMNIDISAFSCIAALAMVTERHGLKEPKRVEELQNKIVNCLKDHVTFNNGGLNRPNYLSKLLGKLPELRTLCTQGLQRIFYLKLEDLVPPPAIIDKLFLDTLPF
Outline: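 Reporter transcript induction, measured by RT-PCR with fluorescent labelling, HpaI digestion and capillary electrophoresis, after 24 hr dosing of human HepG2 cells transiently expressing an exogenous NR-Gal4 fusion with GAL4-UAS-driven reporters; DMSO as baseline.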

[5] = target: Transcriptional activator Myb (Homo sapiens) (UniProt P10242); test: ATG_Myb_CIS: Attagene CIS-FACTORIAL HepG2 Assay for human Myeloblastosis (Myb) Proto-Oncogene Transcription Factor (AID 2282986); settings: HepG2 Attagene CIS-FACTORIAL Myb reporter transcription; actives raise or lower the signal
Transcriptional activator Myb (Homo sapiens), sequence (P10242 whole entry, looked up): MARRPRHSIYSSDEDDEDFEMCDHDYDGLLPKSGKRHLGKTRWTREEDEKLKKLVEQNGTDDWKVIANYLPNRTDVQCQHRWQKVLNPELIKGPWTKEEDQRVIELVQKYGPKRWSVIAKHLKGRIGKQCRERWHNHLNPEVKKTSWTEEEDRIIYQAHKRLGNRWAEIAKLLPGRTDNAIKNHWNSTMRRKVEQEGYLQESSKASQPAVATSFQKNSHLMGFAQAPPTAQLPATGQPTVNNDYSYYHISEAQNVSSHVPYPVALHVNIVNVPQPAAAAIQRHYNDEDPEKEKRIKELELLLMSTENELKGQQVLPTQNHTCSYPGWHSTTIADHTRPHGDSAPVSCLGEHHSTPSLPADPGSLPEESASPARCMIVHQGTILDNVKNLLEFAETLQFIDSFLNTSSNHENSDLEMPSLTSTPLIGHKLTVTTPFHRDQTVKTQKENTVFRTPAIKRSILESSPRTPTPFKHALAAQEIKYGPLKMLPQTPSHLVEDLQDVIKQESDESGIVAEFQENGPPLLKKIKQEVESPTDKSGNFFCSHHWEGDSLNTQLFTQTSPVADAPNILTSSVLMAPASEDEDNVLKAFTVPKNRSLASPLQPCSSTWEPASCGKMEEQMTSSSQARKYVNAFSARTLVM
Outline: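 Reporter mRNA is quantified by RT-PCR and capillary electrophoresis 24 h after dosing HepG2 cells transfected with cis-regulated reporter units, which track endogenous transcription factor activity. Gain and loss of signal are fitted versus DMSO baseline.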

[6] = ATG_NFI_CIS: Attagene CIS-FACTORIAL HepG2 Assay for human Nuclear Factor I (NFI) (AID 2282989); settings: HepG2 cis-regulatory reporter, NFI response element transcription; actives raise or lower the signal
Outline: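 Reporter transcripts were measured by RT-PCR with fluorescent primer extension and capillary electrophoresis 24 h post-treatment. HepG2 cells carried transiently transfected cis-regulated reporter constructs reporting endogenous factor activity; gain or loss fitted against DMSO baseline.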

[7] = target: Myc proto-oncogene protein (Homo sapiens) (UniProt P01106); test: ATG_Myc_CIS: Attagene CIS-FACTORIAL HepG2 Assay for human Myelocytomatosis (Myc) Proto-Oncogene Transcription Factor (AID 2282990); settings: HepG2, Attagene cis-reporter transcription factor activity; actives raise or lower the signal
Myc proto-oncogene protein (Homo sapiens), sequence (P01106 whole entry, looked up): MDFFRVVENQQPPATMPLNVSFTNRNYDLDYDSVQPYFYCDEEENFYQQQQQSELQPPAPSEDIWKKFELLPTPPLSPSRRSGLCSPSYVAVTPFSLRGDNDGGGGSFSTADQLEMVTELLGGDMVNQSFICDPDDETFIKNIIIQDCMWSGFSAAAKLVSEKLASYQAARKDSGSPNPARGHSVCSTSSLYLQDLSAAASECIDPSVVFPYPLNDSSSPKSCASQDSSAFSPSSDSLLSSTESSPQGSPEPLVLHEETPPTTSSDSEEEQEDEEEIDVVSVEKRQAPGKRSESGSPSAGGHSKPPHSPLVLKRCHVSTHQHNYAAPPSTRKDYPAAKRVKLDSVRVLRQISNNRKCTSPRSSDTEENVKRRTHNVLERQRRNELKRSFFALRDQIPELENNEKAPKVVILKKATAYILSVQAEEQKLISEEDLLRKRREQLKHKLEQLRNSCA
Outline: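 Cells of the HepG2 human liver line bear multiple cis-driven reporter transcription units. Reporter mRNA after 24 h exposure is reverse-transcribed, amplified, labelled and resolved by capillary electrophoresis, with gain- or loss-of-signal fitting relative to DMSO.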

[8] = ATG_NF_kB_CIS: Attagene CIS-FACTORIAL HepG2 Assay for human Nuclear Factor Kappa B (NF-kB) (AID 2282991); settings: HepG2 Attagene cis-factorial NF-kB reporter mRNA; actives raise or lower the signal
Outline: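 Readout is reporter transcript level, gain or loss versus DMSO, measured 24 h post-dose via RT-PCR, fluorescent labelling and capillary electrophoresis. Human HepG2 liver cells carried transiently transfected CIS reporter constructs reflecting endogenous factors.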

[9] = ATG_NRF2_ARE_CIS: Attagene CIS-FACTORIAL HepG2 Assay for human Nuclear Factor Erythroid 2 Related Factor 2 (NFR2) response to Antioxidant Response Elements (ARE) (AID 2282992); settings: HepG2 Attagene ARE/NRF2 reporter, transcription factor activity; actives raise or lower the signal
Outline: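 Endogenous transcription factor activity read out as reporter transcript levels (RT-PCR plus capillary electrophoresis, fluorescence) in transiently transfected HepG2 cells. Measured at 24 h after dosing; gain or loss of signal fitted versus DMSO.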

[10] = ATG_Oct_MLP_CIS: Attagene CIS-FACTORIAL HepG2 Assay for human Octamer-Binding Transcription Factor (Oct) (AID 2282993); settings: HepG2 Attagene cis-factorial Oct reporter, mRNA; actives raise or lower the signal
Outline: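 Readout is reporter transcript level from RT-PCR with fluorescent primer extension and capillary electrophoresis, fitted in both directions against DMSO. Transfected HepG2 reporter units report endogenous factor activity after 24 h dosing.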

[11] = target: Cellular tumor antigen p53 (Homo sapiens) (UniProt P04637); test: ATG_p53_CIS: Attagene CIS-FACTORIAL HepG2 Assay for human p53 Transcription Factor (AID 2282994); settings: HepG2 p53 cis-element reporter, Attagene mRNA; actives raise or lower the signal
Cellular tumor antigen p53 (Homo sapiens), sequence (P04637 whole entry, looked up): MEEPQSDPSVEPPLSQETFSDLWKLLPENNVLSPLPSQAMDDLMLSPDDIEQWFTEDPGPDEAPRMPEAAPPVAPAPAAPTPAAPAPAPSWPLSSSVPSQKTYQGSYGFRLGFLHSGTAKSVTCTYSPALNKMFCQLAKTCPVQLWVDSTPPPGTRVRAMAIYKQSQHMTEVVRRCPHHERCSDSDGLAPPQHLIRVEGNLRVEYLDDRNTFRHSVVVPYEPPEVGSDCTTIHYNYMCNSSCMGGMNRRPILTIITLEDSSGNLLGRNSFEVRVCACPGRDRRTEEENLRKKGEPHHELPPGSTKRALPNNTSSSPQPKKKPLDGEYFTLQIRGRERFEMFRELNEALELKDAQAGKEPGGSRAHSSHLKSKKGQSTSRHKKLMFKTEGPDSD
Outline: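 Endogenous p53 activity read in transiently transfected HepG2 from a cis-element-driven reporter transcript after 24 h exposure. RNA reverse-transcribed, PCR-amplified, fluorescently labelled and sized by capillary electrophoresis; gain or loss fitted against DMSO baseline.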

[12] = target: Nuclear respiratory factor 1 (Homo sapiens) (UniProt Q16656); test: ATG_NRF1_CIS: Attagene CIS-FACTORIAL HepG2 Assay for human Nuclear Respiratory Factor 1 (NRF1) Orphan Gene (AID 2282987); settings: HepG2 NRF1 cis-element reporter, Attagene multiplex; actives raise or lower the signal
Nuclear respiratory factor 1 (Homo sapiens), sequence (Q16656 whole entry, looked up): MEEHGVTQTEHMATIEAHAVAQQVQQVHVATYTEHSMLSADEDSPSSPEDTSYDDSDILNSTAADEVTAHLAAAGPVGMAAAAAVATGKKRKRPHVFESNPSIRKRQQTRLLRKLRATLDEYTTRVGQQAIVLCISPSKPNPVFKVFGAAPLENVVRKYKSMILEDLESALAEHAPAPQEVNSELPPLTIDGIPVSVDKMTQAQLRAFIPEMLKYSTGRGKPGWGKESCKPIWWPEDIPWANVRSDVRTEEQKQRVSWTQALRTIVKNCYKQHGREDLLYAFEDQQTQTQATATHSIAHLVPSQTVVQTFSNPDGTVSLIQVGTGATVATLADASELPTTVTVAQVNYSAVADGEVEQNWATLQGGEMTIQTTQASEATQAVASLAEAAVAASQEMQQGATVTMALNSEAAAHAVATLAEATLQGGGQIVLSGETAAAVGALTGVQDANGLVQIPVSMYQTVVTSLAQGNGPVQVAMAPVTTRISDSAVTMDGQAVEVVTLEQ
Outline: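 Endogenous NRF1-driven reporter transcription in transfected HepG2 cells after 24 h treatment. Readout: RT-PCR products, 6-FAM labelled and resolved by capillary electrophoresis; changes fitted both directions relative to DMSO.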

[13] = target: Hepatocyte nuclear factor 4-alpha (Homo sapiens) (UniProt P41235); test: ATG_HNF4a_TRANS: Attagene TRANS-FACTORIAL HepG2 Assay for human Hepatocyte Nuclear Factor 4 alpha (HNF4a) (AID 2282982; active = hit-call score of the fitted dose curve at least 0.9, where 1 is the maximum); settings: HepG2 HNF4a transactivation reporter, mRNA readout
Hepatocyte nuclear factor 4-alpha (Homo sapiens), sequence (P41235 whole entry, looked up, the tested form may be a part): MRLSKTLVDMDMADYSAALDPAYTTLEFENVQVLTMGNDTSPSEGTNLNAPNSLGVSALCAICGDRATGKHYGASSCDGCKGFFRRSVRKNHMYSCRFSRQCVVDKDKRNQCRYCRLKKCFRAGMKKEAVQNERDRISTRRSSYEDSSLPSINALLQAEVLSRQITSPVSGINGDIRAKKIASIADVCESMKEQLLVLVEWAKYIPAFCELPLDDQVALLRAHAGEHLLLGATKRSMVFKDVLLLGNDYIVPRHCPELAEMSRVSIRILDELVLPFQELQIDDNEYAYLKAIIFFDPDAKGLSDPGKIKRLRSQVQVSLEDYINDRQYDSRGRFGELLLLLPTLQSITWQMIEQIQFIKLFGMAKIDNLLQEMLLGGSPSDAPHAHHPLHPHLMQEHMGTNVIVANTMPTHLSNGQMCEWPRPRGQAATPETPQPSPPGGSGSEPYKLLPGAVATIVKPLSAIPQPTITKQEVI
Outline: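 Activity of an exogenous HNF4a–Gal4 fusion scored as induced GAL4-UAS reporter transcripts after 24 h chemical exposure of transfected human HepG2 cells. Read-out via RT-PCR with 6-FAM labelling and capillary electrophoresis; rise over DMSO baseline.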

[14] = ATG_M_06_TRANS: Attagene TRANS-FACTORIAL HepG2 Assay for M06 Transcription Factor (Internal Marker) (AID 2282983; active = hit-call score of the fitted dose curve at least 0.9, where 1 is the maximum); settings: HepG2 Attagene TRANS M06 internal marker reporter
Outline: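 Multi-reporter-transfected HepG2, 24 h treatment; reporter transcripts quantified via RT-PCR, primer-extension labelling and CE. DMSO-normalized gain-of-signal fit.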

[15] = BSK_3C_TissueFactor: BioMAP Diversity Plus: 3C Assay for Tissue Factor Biomarker Activity (AID 2282997); settings: BioMAP 3C HUVEC, tissue factor biomarker readout; actives raise or lower the signal
Outline: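 In this endothelial system, HUVEC are treated for 24 h and Tissue Factor is assessed by ELISA, normalised to DMSO.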

[16] = BSK_3C_uPAR: BioMAP Diversity Plus: 3C Assay for Urokinase-type plasminogen activator receptor (uPAR) Biomarker Activity (AID 2282998); settings: BioMAP 3C HUVEC, uPAR biomarker ELISA; actives raise or lower the signal
Outline: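 Cell-surface uPAR on HUVEC (3C system) read by ELISA at 24 h post-treatment, with DMSO as baseline and fitting in both directions. Parallel cultures stained with SRB to flag overt cytotoxicity.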

[17] = BSK_3C_VCAM1: BioMAP Diversity Plus: 3C Assay for Vascular cell adhesion molecule 1 (VCAM1) Biomarker Activity (AID 2282999); settings: BioMAP 3C HUVEC, VCAM1 ELISA, cytokine-stimulated; actives raise or lower the signal
Outline: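 Activity fitted in both directions relative to DMSO, with ELISA measurement of the surface marker on primary HUVEC (3C) at 24 h post-treatment; parallel SRB staining (0.1% SRB, TCA-fixed, 560 nm) flagged overt cytotoxicity.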

[18] = BSK_4H_Eotaxin3: BioMAP Diversity Plus: 4H Assay for Eotaxin 3 Biomarker Activity (AID 2283000); settings: primary human endothelial cells (HUVEC); actives raise or lower the signal
Outline: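 ELISA quantitation of CCL26 (Eotaxin-3) protein from chemically dosed human vascular endothelial cells at 24 h; increases and decreases both scored relative to DMSO-treated baseline.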

[19] = target: Oxysterols receptor LXR-alpha (Homo sapiens) (UniProt Q13133); test: ATG_LXRa_TRANS: Attagene TRANS-FACTORIAL HepG2 Assay for human Liver X Receptor alpha (LXRa) (AID 2282980; active = hit-call score of the fitted dose curve at least 0.9, where 1 is the maximum); settings: HepG2 Attagene TRANS reporter, LXRa transactivation
Oxysterols receptor LXR-alpha (Homo sapiens), sequence (Q13133 whole entry, looked up, the tested form may be a part): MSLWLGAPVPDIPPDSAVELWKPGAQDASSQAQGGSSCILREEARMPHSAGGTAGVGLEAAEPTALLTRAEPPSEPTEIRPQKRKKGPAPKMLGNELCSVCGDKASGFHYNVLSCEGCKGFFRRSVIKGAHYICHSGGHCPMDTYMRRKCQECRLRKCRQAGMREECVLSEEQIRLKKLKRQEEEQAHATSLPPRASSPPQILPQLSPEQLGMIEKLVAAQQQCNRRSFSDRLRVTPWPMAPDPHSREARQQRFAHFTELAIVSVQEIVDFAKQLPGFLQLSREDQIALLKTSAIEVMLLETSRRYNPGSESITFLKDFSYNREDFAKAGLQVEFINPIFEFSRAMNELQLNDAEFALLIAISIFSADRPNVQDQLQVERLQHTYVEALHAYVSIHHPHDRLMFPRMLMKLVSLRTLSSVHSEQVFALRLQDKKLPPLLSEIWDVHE
Outline: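 In this multiplexed TRANS system, compounds act on HepG2 cells carrying GAL4-UAS reporter units and a receptor-GAL4 fusion for 24 h. Induced reporter RNA is amplified, fluorescently labelled and sized by capillary electrophoresis, with DMSO as baseline.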

Measured: AC50

CCOC(=O)CCc1ccccc1
not listed: [12] | [13] | [14] | [15] | [16] | [17] | [18] | [19]
inactive: all other assays above

C=Cc1ccc(C(C)(C)C)cc1
inactive: [1] | [4] | [5] | [12] | [6] | [7] | [8] | [9] | [10]

Cc1cc(C)nc(NS(=O)(=O)c2ccc(N)cc2)n1
not listed: [8] | [15] | [16] | [17] | [18] | [19]
inactive: all other assays above

CCCCCCCCC=CCCCCCCCC1=NCCN1CCO
inactive: [1] | [2] | [13] | [14] | [5] | [12] | [7] | [9] | [10]
active: [8] 26 µM | [11] 21 µM

C=C(C)C(=O)OCC(CC)(COC(=O)C(=C)C)COC(=O)C(=C)C
active: [9] 51.4 µM
not listed: [4] | [19]
inactive: all other assays above

C1CCOC1
not listed: [2] | [15] | [16] | [17] | [18] | [19]
inactive: all other assays above

O=C(CS)OCCOC(=O)CS
active: [8] 43.8 µM | [9] 148 µM | [11] 100 µM
inactive: [1] | [13] | [14] | [5] | [12] | [6] | [7] | [10]

COC(=O)Nc1ccc(Cl)c(Cl)c1
inactive: [1] | [2] | [13] | [14] | [5] | [12] | [6] | [7] | [10] | [11]
active: [4] 79.9 µM

COc1ccccc1[N+](=O)[O-]
inactive: [1] | [2] | [14] | [12] | [6] | [7] | [9] | [10] | [11]

CN(C)C(=S)SC(=S)N(C)C
active: [9] 22.9 µM | [16] 31.8 µM | [17] 19.9 µM | [18] 31.4 µM
not listed: [2] | [3] | [8] | [13] | [14] | [19]
inactive: all other assays above

CCC(=O)OCCOc1ccccc1
inactive: [19] | [2] | [14] | [3] | [4] | [5] | [12] | [6] | [7] | [10]

NC1CCCCC1N (stereo not given)
not listed: [1] | [6] | [8] | [13] | [15] | [16] | [17] | [18]
inactive: all other assays above

CCCCCCC(=O)c1ccccc1
inactive: [1] | [12] | [6] | [7] | [10]
active: [9] 121 µM

OC[C@H]1O[C@@H](Oc2ccc(O)cc2)[C@H](O)[C@@H](O)[C@@H]1O
inactive: [19] | [2] | [13] | [14] | [5] | [12] | [6] | [7] | [10] | [11]

c1ccc(CN(Cc2ccccc2)Cc2ccccc2)cc1
active: [9] 100 µM
inactive: [19] | [2] | [14] | [4] | [5] | [12] | [6] | [7] | [8] | [10]

CC(C)C(OC(=O)c1ccccc1)C(C)(C)COC(=O)c1ccccc1 (stereo not given)
active: [1] 20 µM
inactive: [4] | [5] | [12] | [6] | [7] | [9] | [10] | [11]

C1CCCCC1
not listed: [1] | [14] | [15] | [16] | [17] | [18]
inactive: all other assays above

CCCCCCCC(=O)OCCCCCC
not listed: [1] | [2] | [15] | [16] | [17] | [18]
inactive: all other assays above

CN(C)c1cccc(O)c1
inactive: [19] | [2] | [4] | [5] | [12] | [7] | [8] | [10]

O=C(Nc1ccc2c(O)c(N=Nc3ccc(N=Nc4ccc(S(=O)(=O)O)cc4)cc3)c(S(=O)(=O)O)cc2c1)c1ccccc1
not listed: [1] | [3] | [4] | [5] | [8] | [13]
inactive: all other assays above

Nc1c(Cl)cc(Cl)cc1[N+](=O)[O-]
active: [9] 41.5 µM
not listed: [1] | [4] | [5] | [15] | [16] | [17] | [18]
inactive: all other assays above

CC(Oc1cc(Cl)ccc1Cl)C(=O)O (stereo not given)
not listed: [1] | [3] | [13] | [14] | [15] | [16] | [17] | [18]
inactive: all other assays above
